# GPR151 ag = activators of human GPR151. Q8TDV0. PathHunter beta-arrestin GPR151 cells, luminescence. activation, % at 11.2 µM. 650,000 compounds, 1% hits. AID 1508602; in the data active = activation above about 4.9%;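 note: 0% = median of compound wells and 100% = cells with positive control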
# TEAD-YAP block = TEAD-YAP interaction inhibition. inhibition, % at 9.12 µM. 640,000 compounds, 1.4% hits. HEK-TIYL cells, TEAD-Gal4/YAP UAS-luciferase luminescence; in the data active = inhibition above about 32%;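 note: 0% = median of test compound wells and 100% = reference inhibitor wells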
# FBW7 activator = activators of human E3 ligase FBW7; Q969H0; AlphaScreen FBW7–phospho-cyclin E peptide binding, activator screen; normalized activity (activation), % at 26.1 µM; 650,000 compounds, 0.13% hits; AID 1259310; in the data active = normalized activity above about 1.9%;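 note: purified mutant Fbw7 with reduced substrate affinity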
# MITF inh = human MITF inhibition, primary screen. O75030. AlphaScreen MITF homodimerization, bead proximity signal. inhibition, % at 2.6 µM. 650,000 compounds, 0.91% hits; in the data active = inhibition above about 50%;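 note: 0% = vehicle wells with protein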
# Target sequence (O75030 whole entry, looked up): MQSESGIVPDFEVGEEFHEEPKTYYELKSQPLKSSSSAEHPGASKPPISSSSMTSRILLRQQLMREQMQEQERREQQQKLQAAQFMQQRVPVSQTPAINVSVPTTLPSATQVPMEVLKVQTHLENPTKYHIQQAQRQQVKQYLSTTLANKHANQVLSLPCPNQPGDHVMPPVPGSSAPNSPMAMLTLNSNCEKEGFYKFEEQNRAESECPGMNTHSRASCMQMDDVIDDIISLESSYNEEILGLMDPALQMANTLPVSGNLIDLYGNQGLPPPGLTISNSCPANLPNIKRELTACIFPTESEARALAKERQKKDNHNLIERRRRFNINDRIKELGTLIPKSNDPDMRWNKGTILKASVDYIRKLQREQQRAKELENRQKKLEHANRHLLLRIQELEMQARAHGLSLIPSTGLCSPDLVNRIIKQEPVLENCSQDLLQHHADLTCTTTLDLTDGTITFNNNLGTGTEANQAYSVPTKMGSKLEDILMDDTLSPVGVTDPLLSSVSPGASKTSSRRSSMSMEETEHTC
# Starred values were filed as active, the others as inactive; . = no result shown. Compounds with a hit are over-represented: about 3.4% of the library has one in this group of screens.
SMILES,GPR151 ag,TEAD-YAP block,FBW7 activator,MITF inh
C[C@H](CCC(=O)O)[C@H]1CC[C@H]2[C@@H]3[C@@H](O)C[C@@H]4C[C@H](O)CCC4(C)[C@H]3CCC12C (some centres not stated),4.1,.,0.2,-12.2
COc1ccc(C(CC(=O)Nc2nccs2)N2Cc3ccccc3C2=O)cc1 (configuration not stated),-0.5,-13.2,0.1,-17.6
Cc1ccc(CSc2ccc(C(=O)NNC(=O)c3ccccn3)cc2[N+](=O)[O-])cc1,-2.4,49.6*,0.0,26.8
O=C(c1cccs1)N1CCCC(c2nc(-c3ccncc3)ncc2-c2ccccc2)C1 (configuration not stated),1.0,51.3*,-0.1,-6.1
CN(C)CCNc1ccnc2c(-c3ccccc3F)cnn12,-2.2,62.6*,0.3,-3.3
COCCCNCCCCOc1ccc(Cl)c(Cl)c1,0.4,-6.9,0.0,11.0
CCNS(=O)(=O)c1ccc(NS(=O)(=O)c2cc(Cl)ccc2Cl)cc1,-1.0,0.6,0.4,28.2
Cc1cc2c(c(=O)[nH]1)C(=O)O/C2=C\c1cccs1,-0.6,-8.4,-0.2,-1.8
CC(C)CS(=O)(=O)C1=NSC2=NC(=O)/C(=C\c3ccc([N+](=O)[O-])o3)C(=N)N21,-0.3,0.2,-0.3,65.5*
CNC(=O)c1ccccc1Nc1cc(NC(=O)Cc2ccc(OC)cc2)ncc1C(F)(F)F,2.4,84.2*,0.0,4.2
CCOc1ccc(-c2cc(C(=O)N/N=C/c3ccccc3O)[nH]n2)cc1,1.7,50.5*,0.1,-0.1
O=C(Nc1cccc(C(F)(F)F)c1)c1nn2c(C(F)(F)F)cc(-c3ccccc3)nc2c1Cl,-0.2,-6.2,0.0,16.0
O=C(Nc1ccc2c(c1)oc1ccccc12)c1cc([N+](=O)[O-])ccc1Br,0.5,32.9*,-0.2,1.8
COc1ccc2[nH]c(C)cc(=S)c2c1,1.0,42.2*,0.0,6.8
Cc1cc(C)c(S(=O)(=O)N2CC(=O)Nc3ccccc32)c(C)c1,-0.8,55.1*,-0.1,9.7
CC(=O)O/N=C(\N)c1nonc1N1CCOCC1,-1.7,-6.7,1.9*,19.6
COCCN(Cc1ccccn1)C(Cc1ccccc1)C1CCN(Cc2cnn(C)c2)CC1 (configuration not stated),-0.8,-2.4,-0.2,-2.0
CCCc1c2ccc(C)n2cc[n+]1CC(=O)c1ccc(OC)cc1,0.3,17.4,0.3,18.6
CCOC(=O)C1=C(C)N=c2s/c(=C\c3ccccc3OC(C)=O)c(=O)n2C1c1ccc(OC(C)=O)cc1 (configuration not stated),0.2,-2.3,0.4,3.3
O=c1c(Nc2ccc(Cl)cc2)c(-c2ccccc2)c1=O,0.4,-2.1,-0.1,9.3
S=c1[nH]c2cc(Cl)ccc2n1C1CCCCC1,-1.1,2.0,3.1*,-7.7
COc1cccc(/C=N/NC(=O)CSc2cc(C)nc3c(C)cccc23)c1O,1.1,32.4*,-0.5,8.3
N#CCSc1nc(SCC#N)c2ccccc2n1,-1.5,-1.3,0.1,-1.0
O=C(c1ccc(-c2nc3ccccc3o2)cc1)N(C1CCCCC1)C1CCCCC1,-0.6,12.6,0.1,4.1
CC1=CCC2C(=O)N(Cc3ccccc3)C(=O)C2C1 (configuration not stated),0.7,1.1,0.1,-34.0
SMILES,GPR151 ag,TEAD-YAP block,FBW7 activator,MITF inh
Cc1ccc(C2=CC(c3ccc(C)cc3)n3c(nc4ccccc43)N2)cc1 (configuration not stated),1.2,-43.1,-0.1,0.9
COc1ccc(O)c(/C=N/NC(=O)c2cccc(Br)c2)c1,-0.5,57.9*,-0.1,14.7
O=C(c1ccccc1)N1CCN(c2nc(-c3ccccc3)c3cc(Cl)ccc3n2)CC1,-0.5,1.9,1.9*,16.7
CC1=CCC(C(=O)O)(C(=O)n2nc(C)cc2C)C(c2ccc([N+](=O)[O-])cc2)C1 (configuration not stated),0.8,-7.8,-0.3,5.0
CC(=O)c1ccc(N2CCN(S(=O)(=O)c3ccc4c(c3)CC(C)N4C(C)=O)CC2)cc1 (configuration not stated),0.0,41.3*,-0.1,-7.1
COc1cccc(/C=C2/NC(=S)NC2=O)c1O,-0.3,41.2*,0.1,-2.3
COc1ccc(NC(=O)CSc2nnc(C(F)(F)F)n2C)cc1,-0.1,-0.7,-0.2,3.0
Cc1cc(NC(=O)CSc2nc3ccccc3c3nc(CCN4CCCCC4)nn23)n[nH]1,-1.4,57.7*,0.8,15.2
CN1CC=C(/C=C/C2=Cc3ccccc3OC2)CC1,-7.6,74.7*,-0.1,-4.0
Cc1ccc(-c2nn(-c3ccccc3)cc2C2CC(c3ccc(F)cc3)=NN2c2ccccc2)o1 (configuration not stated),1.7,-13.0,0.4,3.4
CCOC(=O)CSc1cc(NCCO)c([N+](=O)[O-])c2nonc12,-2.4,-8.5,-0.3,-5.4
C=CCNCCOCCOc1cccc(OCC)c1,1.3,-1.9,0.1,13.4
CCCCCn1c(N2CCCC2)nc2c1c(=O)[nH]c(=O)n2C,-0.3,3.9,0.1,7.1
CCOC(=O)c1[nH]c(C)c(CNc2cccc(F)c2)c1C,1.0,2.6,0.1,-12.2
COc1ccc(OC)c(C(=O)c2oc3ccc(Br)cc3c2N)c1,-0.7,48.8*,-0.3,12.4
c1ccc(CN2CCC(Nc3nccc(NC4CC4)n3)CC2)cc1,-0.9,1.1,0.4,8.3
CC1(C)CC(=O)C2=C(C1)Nc1ccccc1N1C(=O)c3ccccc3C21 (configuration not stated),-0.1,-15.8,-0.1,-5.2
CCOC(=O)c1c(Cl)nc(Cl)c(Cl)c1Nc1ccc(OC(F)(F)F)cc1,-1.0,51.1*,0.2,-12.9
CCOC(=O)c1c(NC(=O)c2ccc(Cl)cc2)sc(C(=O)Nc2ccc(C)c(Cl)c2)c1C,0.8,-11.2,0.0,-5.8
Cc1ccc2nc(=S)n(C(=O)c3ccccc3F)n2c1,-1.1,62.4*,-0.1,2.0
COc1ccc(C)cc1Cn1c(-c2nonc2N)nc2ccccc21,0.2,52.9*,0.2,0.3
FC(F)(F)c1cc(Nc2nccc(-c3cncc(N4CCOCC4)c3)n2)ccc1Cl,-0.5,-12.1,0.1,-0.6
CC(=O)Nc1cccc(NC(=O)c2ccc(Br)cc2)c1,-1.6,-20.2,0.0,-11.0
CC1CCCN(c2csc3ccccc3c2=O)C1 (configuration not stated),1.2,-2.4,1.9*,18.2
COC(=O)c1ccc2c(=O)n(Cc3ccc4c(c3)OCO4)c(SCC(=O)N3CCN(c4ccccc4OC)CC3)nc2c1,-1.0,-3.5,-0.1,7.8
SMILES,GPR151 ag,TEAD-YAP block,FBW7 activator,MITF inh
COc1ccc(CN2CCN(C(=O)c3cc(OC)c(OC)c(OC)c3)CC2)c(OC)c1,0.0,1.4,-0.1,38.1
COc1ccc(O)c(/C=N\NC(=O)c2n[nH]c([N+](=O)[O-])n2)c1,-1.4,4.2,-0.9,52.6*
CC12CCC(C(=O)N(CNc3ccccc3)C1=O)C2(C)C (configuration not stated),0.2,-1.1,0.0,9.5
Cn1nc(CC(=O)Nc2ccc(Oc3ccccc3)cc2)c2ccccc2c1=O,2.8,40.5*,0.0,4.5
CCc1ccc(-n2nc3cc(C)c(N)cc3n2)cc1,-0.9,-32.4,0.6,7.7
CC(C)n1c(N2CCN(Cc3ccc4c(c3)OCO4)CC2)nc2c(NC3CC3)ncnc21,1.0,3.4,0.1,17.1

# High-throughput results deposited in PubChem BioAssay by The Scripps Research Institute Molecular Screening Center.
